# Over roughly 9,900 sequences, “r (bound/input frequency ratio)” has its median near 0.7; the highest 2% begin near 6.5. What follows is part of a selection rich in the highest values, with near analogues and random picks from the rest.
# B1: ENSMUSG00000034801.21|Sos2 (ssRNA)
# RNA: GGGAGUUCUACAGUCCGACGAUCGCUUCGAUAUCCGCAUGCUAGCCCUCUCCACGGAUUCCACGCAGCUGUCACUUGCUCAGCUCCAGUCACAGCAGCCUUGCUCAUCUUCCAGCUCCUCCUGUCCCACCAAGGCAGAAUUCAAGCCCUCUCUUACCAAAGCUGCCACCAAAGACUUACAAACGGGAGCUUUCCCACCCGCCACUGUAUAGACUGCCUCUGCUGGAAAAUGCAGAAACUCCUCAAUGACCUUGGCCAUAUGUAGUCAUUGACACUGGAAUAGUAUUUGUAAAGGUUUUUAAUUCUCUUGCGGUCGCACUAGUGUGGAAUUCUCGGGUGUCAAGG
# B2: ENSMUSG00000042529.183|Kcnj12 (ssRNA)
# RNA: GGGAGUUCUACAGUCCGACGAUCGCUUCGAUAUCCGCAUGCUAGUUUAAUCUUUCCCUACUGCCCUAAGUCCACUCAUGAAGCUCCCCAGGCCCUUCUGAGAUUGCAGAGGCUGCUUGCUCAUAGCCAUGACCCUGCCUGCUUUUGUCCCACACUGCUGGGGCAGGAUGAUGAAGCCCUGCUGGUCCCAGCCAGUCAUCUCCUGCUGGAAGGCAGAGUCUAGGGGAGAAGAGAAACACCCCCACCCCCACCCCUAUCCCGCACCAGCCCCCUGCCACCAUAGAGAUAGACCAGAGAAAUGUCACUCUUGCGGUCGCACUAGUGUGGAAUUCUCGGGUGUCAAGG
# B3: ENSMUSG00000061578.815|Ksr2 (ssRNA)
# RNA: GGGAGUUCUACAGUCCGACGAUCGCUUCGAUAUCCGCAUGCUAUGGGACUCUUUUUAUGAGGAACCAGUCCUGUUGAAUCGGGGUGCUCUGUAUUAGUUAUUUUUGUAACUUGUGAUUGUAACCAAAUGCCCGAUAGAAACAGCAUUCUGGCUCACAGUUUCAAAGGGCUCAGUCCAUAGCUGCCUGACUCUGUGUUUCUAGGCCUUUCUUGAGGCAAGUGUUCAUCAUGAUAGUGUGAGGGUGAGGAGGAGUUUCUUCAUGGCAAACAGGAAGCAAAGAGCAAUACAGGAAAAGGUCAGGGGCUCUUGCGGUCGCACUAGUGUGGAAUUCUCGGGUGUCAAGG
# B4: ENSMUSG00000061578.1222|Ksr2|31:35;225:229 (ssRNA)
# RNA: GGGAGUUCUACAGUCCGACGAUCGCUUCGAUAUCCGCAUGCUAGAAUGAGCCGCUGGGAUAUUGACAUGGAGAACACAUGAUGGAAAAAGCCUCCACACCCAACAUAACUCUCCAGAGAGAUAUUGAAAGUGAUGGGCAGAGAGUCUGACAAUGACCCAGGGGUCAUUGUGAGUCCUAGGCUGAAUCUGUAAUGGGGUCCAAAGUGCAGGAGAGACUGCAUUCACCUUGUUGGUGGGGUGGGGCUUCUUUCAUUACUUUAAGUAUCUCAUACGGCUUGAGGCAUGGGAAACAGCACCUUGUCUCUCUUGCGGUCGCACUAGUGUGGAAUUCUCGGGUGUCAAGG
# B5: ENSMUSG00000022095.104|Fam160b2 (ssRNA)
# RNA: GGGAGUUCUACAGUCCGACGAUCGCUUCGAUAUCCGCAUGCUAGCUGUUGCAAAAUUCCCAACUGCCUCCUGGCAGAGGCCCAAAGUAUGCUCUGCGCCCAGGCGGGGGCAGCUGCUAACAAGAGCCCUGGCGCAGCUGCAGCCAGGGCAGGCGAGAGCCUUGGAGCUGGGUGCCAGGCUCCAGCUCCAGCUCCAGCUGGUUCCUCUCUGGCGCCUUCUGAACCCGUCUCAGCAAGUCCGAAACACCUGGGCAGAGAGGUCAUUGACCAGGGAUGGGGGCCCUUGCCCUCUGAAUCCUGCCCACUCUUGCGGUCGCACUAGUGUGGAAUUCUCGGGUGUCAAGG
# B6: ENSMUSG00000061578.919|Ksr2|82:86 (ssRNA)
# RNA: GGGAGUUCUACAGUCCGACGAUCGCUUCGAUAUCCGCAUGCUACAAUUCUACCCAUGACAGACAUGUCCCAUCCAUGAGCCCAGAUAGUCAAAGACUUCAGCACAAGGGUGUUUAGAGUAGGCACACACGAAGUAUCAAUAAGGUUAUUGAGAUGAGGAUUUAGAAAGAUCCAUGUAUAAAAGGUCUAGAAGGAUGAAGAUCUAAAACAAGAAGACUGCAUGUUAACGCUCCUGCCACUGUUGCCCCUUCCUUUACCCUUGGCAGACAUUGCUAAUCAAUCUCAGCACAGUUUCCAACCACAGCUCUUGCGGUCGCACUAGUGUGGAAUUCUCGGGUGUCAAGG
# B7: ENSMUSG00000061578.806|Ksr2 (ssRNA)
# RNA: GGGAGUUCUACAGUCCGACGAUCGCUUCGAUAUCCGCAUGCUACCUCUCUCCAAUCUUUACCUUUGCCUCUACUAGAUGAUCUUGCAUCUGUCUUUGUGGGACUCUUUUUAUGAGGAACCAGUCCUGUUGAAUCGGGGUGCUCUGUAUUAGUUAUUUUUGUAACUUGUGAUUGUAACCAAAUGCCCGAUAGAAACAGCAUUCUGGCUCACAGUUUCAAAGGGCUCAGUCCAUAGCUGCCUGACUCUGUGUUUCUAGGCCUUUCUUGAGGCAAGUGUUCAUCAUGAUAGUGUGAGGGUGAGGAGCUCUUGCGGUCGCACUAGUGUGGAAUUCUCGGGUGUCAAGG
# B8: ENSMUSG00000043670.134|Diras1 (ssRNA)
# RNA: GGGAGUUCUACAGUCCGACGAUCGCUUCGAUAUCCGCAUGCUACCUGGCCACCCCGAGUACCACCUCUGGAAUAGCAGACGCCCACAGCACAAGCCCAGGACUGUCCCUUCAGGGGAGGCACACUGGAACCCUGAACUUGGAGUGUGGAGUGGCUGCCUGGACACUGCCCACCUGGACACCAGCCUUCUGCUGAGAUAGAGACCUUGGCACAGUGGCACCUCGACAGCCACCCCGACUGGGGGUUUGGGGUGCUGAGGGUGGGGUGCCCAGCUGAGAGUCUAUCAGCAAAGUCCCUGUGUGCGCUCUUGCGGUCGCACUAGUGUGGAAUUCUCGGGUGUCAAGG
# B9: ENSMUSG00000058297.456|Spock2|123:127 (ssRNA)
# RNA: GGGAGUUCUACAGUCCGACGAUCGCUUCGAUAUCCGCAUGCUAUCACACAGGUCAGAUUAUUGUCGGUCCUGCGGGCCUCAUCCUUGAAUAAGCUGCCUGCCCAGUUCCUCCAUCCGUGUUCCUGCCUGCUCCCGUUCCCUUGUUGCGGGCAGGAGAGGUAGGGCACACAUGGAAAGAGUUCAACCAAAUUACGGCAGCACCACAUCUUGCCGAGCCCUGGAGCUGCCCUACUAAGAGCCUCCUUAGCCCUGGGUGCUGGGAAGGAUGGUGUACGUUGGGGAAGUUUGAGGUUGGAGAGAGUACUCUUGCGGUCGCACUAGUGUGGAAUUCUCGGGUGUCAAGG
# B10: ENSMUSG00000043670.211|Diras1 (ssRNA)
# RNA: GGGAGUUCUACAGUCCGACGAUCGCUUCGAUAUCCGCAUGCUAGUGCCUGUGUGUGUGGAUGGGUGUGUGUCUGUCUUGGGAUGGGGUGUUCUUGCACCACUUUGUGUUCUUAGUGAGACCACAGUGUAAGUGGCCGUGUGUGUGUGUGGGGGGGGGCACCUAGACAUUGUGGUGUGUCUGUAUGGCUCUGUGUUUUCAGGGGUGGGUGACACAGGCCUGUCUGAUGAGCACCAGGUCUGUUCCAGGCUGUGGCAAGCUGGCUCCUGGCUCAGAAGUGACAAAGCUGCAGUACAGAGGCCUCACUCUUGCGGUCGCACUAGUGUGGAAUUCUCGGGUGUCAAGG
# Molecular target: TDP-43 (Homo sapiens, UniProt Q13148 1-414)
# Sequence (Q13148 whole entry): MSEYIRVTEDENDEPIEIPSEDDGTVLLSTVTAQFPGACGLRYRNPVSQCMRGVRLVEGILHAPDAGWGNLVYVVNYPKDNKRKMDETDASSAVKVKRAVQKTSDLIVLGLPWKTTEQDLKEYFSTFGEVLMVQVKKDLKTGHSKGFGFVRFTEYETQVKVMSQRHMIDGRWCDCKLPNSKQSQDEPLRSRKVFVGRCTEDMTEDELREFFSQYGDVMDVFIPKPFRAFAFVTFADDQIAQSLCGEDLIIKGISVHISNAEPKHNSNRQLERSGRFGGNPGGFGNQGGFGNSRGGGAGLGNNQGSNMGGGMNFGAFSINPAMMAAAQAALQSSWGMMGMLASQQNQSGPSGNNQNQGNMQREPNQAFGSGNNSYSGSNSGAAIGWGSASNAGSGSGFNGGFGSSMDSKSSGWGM
# Assay: RNA Bind-n-Seq with designed 260-mer pool; 25 mM Tris-HCl, 150 mM KCl, 3 mM MgCl2, BSA (printed 500 mg/mL), 20 units/mL SUPERase IN; pH not stated; 500 nM RNA pool, 1 h, 4 C; TDP-43 5, 50, 500 nM; high values mean tight binding
# Details: protein: recombinant; tags: SBP (GST cleaved off with PreScission; pGEX-GST-SBP)
# Method in brief: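 Binding (R) is the ratio of each oligo's mapped-read-normalized abundance in the bound fraction to its abundance in the input. To obtain it, SBP-tagged recombinant TDP-43 (5, 50 or 500 nM) on streptavidin beads was incubated with 500 nM of an in vitro-transcribed 260-nt 3′ UTR oligo pool for 1 h at 4 °C in 25 mM Tris-HCl, 150 mM KCl, 3 mM MgCl2, BSA and SUPERase IN. The RNA retained after washing was released with biotin, then reverse transcribed, amplified by PCR and sequenced.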
row,Binder,binding signal
1,B1,1.01 R (bound/input frequency ratio)
2,B2,1.85 R (bound/input frequency ratio)
3,B3,2.37 R (bound/input frequency ratio)
4,B4,0.49 R (bound/input frequency ratio)
5,B5,0.438 R (bound/input frequency ratio)
6,B6,0.397 R (bound/input frequency ratio)
7,B7,0.325 R (bound/input frequency ratio)
8,B8,0.868 R (bound/input frequency ratio)
9,B9,0.829 R (bound/input frequency ratio)
10,B10,5.36 R (bound/input frequency ratio)
